# This is part of a sample that, as a whole, favours compounds with a hit. Of some 79,000 tested, about 15% had one in any assay. Unmarked numbers belong to inactive results. Activity calls are given as the source filed them. No stated cut-off is given here; in the data, active means growth inhibition above about 70%; inactive means the rest.
# Assay: NCI Yeast Anticancer Drug Screen. Data for the cln2 rad14 strain (AID 165);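 further: 0% = growth equal to vehicle treated cultures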
# Settings: S. cerevisiae cln2 rad14 strain, at 50.0 µM, hits give high values
# Summary of the method: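 Yeast strain cln2 rad14, bearing defects in cell cycle control and DNA repair, serves as the test system; values reflect growth inhibition compared with vehicle.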
row,SMILES,growth inhibition
1,C[CH2][Sn]([CH2]C)([S]c1nc(O)cc(=O)[nH]1)[S]c1nc(O)cc(=O)[nH]1,7.9%
2,CCCC(=O)[O-].N.N.N.N.N.[Co+3].[O-][Cl+3]([O-])([O-])[O-],8%
3,COc1ccc(C)cc1C(=O)C[n+]1ccc2ccccc2c1,-21.4%
4,CC(C)[C@]12O[C@H]1[C@@H]1O[C@]13[C@]1(O[C@H]1C[C@H]1C4=C(C(=O)OC4)[C@@H](O)C[C@@]13C)[C@@H]2O,-5.85%
5,COc1cc(C=C2C(=O)NC(=S)NC2=O)cc(OC)c1OC,18.6%
6,CCC(C)OC(=O)Nc1cccc(OC(=O)NC)c1 (stereo not drawn),-2.15%
7,COC1=CC=C2[C@@H]3Cc4ccc(OC)c5c4[C@]2(CCN3CCCl)C1O5 (stereo partly drawn),8.2%
8,CCC(=O)c1ccc(N)cc1,-26.4%
9,CC(C)(C)C1=C(Br)C(Br)(C(C)(C)C)OP1(=O)c1ccccc1 (stereo not drawn),5.75%
10,[C-]#[O+].[C-]#[O+].[C-]#[O+].[C-]#[O+].[Cr].c1ccc([PH+](CC[PH+](c2ccccc2)c2ccccc2)c2ccccc2)cc1,15.2%
11,CCOC(OCC)/C(=C\N(C)C)N=C(C#N)C#N,-35.4%
12,BrCC[N+]12CC[N+](CCBr)(CC1)C2 (tested in a mixture with another compound),61.5%
13,c1cc2[se][se]c3c4cccc5[se][se]c(c(c1)c23)c54,-3.95%
14,CCCC(C)SP(=S)(SC(C)CCC)SC(C)CCC (stereo not drawn),-43.3%
15,CC(C)OP(=O)(NC(=S)c1ccccc1)OC(C)C,11.4%
16,ClC1OC(Cl)(Cl)C(Cl)(Cl)OC1(Cl)Cl (stereo not drawn),-4.25%
17,CC(=O)Nc1nn[nH]n1,6.95%
18,COC(=O)c1ccccc1NC(C)=O,-38.4%
19,CC1=C(\C=C/C(C)=C/C=C/C(C)=C/C=C/C=C(C)\C=C\C=C(C)/C=C/C2=C(C)CCCC2(C)C)C(C)(C)CCC1,26.4%
20,Nc1ccc(Cl)cc1.Nc1ccc(Cl)cc1.Nc1ccc(Cl)cc1.O=C([O-])C(=O)[O-].O=C([O-])C(=O)[O-].[H+].[Ru+5],27.5%

row,SMILES,growth inhibition
1,N#C[CH2][Sn]([c]1ccccc1)([c]1ccccc1)[c]1ccccc1,98% (active)
2,CCNC(=O)Oc1c(Cl)cc(S(=O)(=O)F)cc1Cl,12.5%
3,c1ccc(-c2csc3[nH]c4ccccc4[n+]23)cc1,5.7%
4,Cc1ccc(P(=S)(c2ccccc2)c2ccccc2)c2ccccc12,10.6%
5,C=CC[As+](c1cccc2ccccc12)(c1cccc2ccccc12)c1cccc2ccccc12,-33.4%
6,C1C2CC3C1C1CN3C21 (stereo not drawn),-28%
7,O=C(O)c1ccc(CI)cc1,9%
8,C/C=C/C(=O)[O-].N.N.N.N.N.[Co+3].[O-][Cl+3]([O-])([O-])[O-],9.35%
9,Cc1nnc(NC2=NCCO2)s1,-28.1%
10,Cc1ccc(C(=O)Nc2ccc(CP(=O)(O)O)cc2)cc1NC(=O)c1cccc(NC(=O)Nc2cccc(C(=O)Nc3cc(C(=O)Nc4ccc(CP(=O)(O)O)cc4)ccc3C)c2)c1,-10.3%
11,CC(=O)OC(C)(C)/C=C/C(=O)[C@](C)(O)[C@H]1[C@H](O)C[C@@]2(C)[C@@H]3CC=C4[C@@H](C[C@H](O)C(=O)C4(C)C)[C@]3(CO)C(=O)C[C@]12C,-7.8%
12,O=C(CCCN1CCC2(CC1)C(=O)NCN2c1ccccc1)c1ccccc1,-18.4%
13,CN(C1CCCC1)C1CCCC1,5.3%
14,CCOc1ccc(/C=C/c2cc(OC)c(OC)c(OC)c2)cc1,-10.3%
15,CCCOP(=O)(OCCC)C(=O)Nc1ccc(Br)cc1,-24.1%
16,COC(=O)C1c2cc(OC)c(OC)cc2C(=O)N2CCc3cc4c(cc3C12)OCO4 (stereo not drawn),12.1%
17,COc1ccc(CC(C)NO)cc1 (stereo not drawn),11.7%
18,S=P(NCc1cccc(CNP(=S)(N2CC2)N2CC2)c1)(N1CC1)N1CC1,7.8%
19,CNP(=S)(Oc1cc(Cl)c(Cl)cc1Cl)N1CCN(c2ccc(Cl)cc2)CC1 (stereo not drawn),-0.9%

# Assay: NCI Yeast Anticancer Drug Screen. Data for the bub3 strain (AID 167)
# Settings: S. cerevisiae bub3 mutant strain, at 50.0 µM, hits give high values
# Summary of the method: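 Mutant yeast screening strain plus compound; vehicle-treated cultures serve as the 0% inhibition reference.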
row,SMILES,growth inhibition
1,C[CH2][Sn]([CH2]C)([S]c1nc(O)cc(=O)[nH]1)[S]c1nc(O)cc(=O)[nH]1,21.9%
2,CCCC(=O)[O-].N.N.N.N.N.[Co+3].[O-][Cl+3]([O-])([O-])[O-],1.7%
3,COc1ccc(C)cc1C(=O)C[n+]1ccc2ccccc2c1,-6.5%
4,CC(C)[C@]12O[C@H]1[C@@H]1O[C@]13[C@]1(O[C@H]1C[C@H]1C4=C(C(=O)OC4)[C@@H](O)C[C@@]13C)[C@@H]2O,-0.3%
5,COc1cc(C=C2C(=O)NC(=S)NC2=O)cc(OC)c1OC,-1.35%
6,CCC(C)OC(=O)Nc1cccc(OC(=O)NC)c1 (stereo not drawn),-1.6%
7,COC1=CC=C2[C@@H]3Cc4ccc(OC)c5c4[C@]2(CCN3CCCl)C1O5 (stereo partly drawn),6.85%
8,CCC(=O)c1ccc(N)cc1,-4.8%
9,CC(C)(C)C1=C(Br)C(Br)(C(C)(C)C)OP1(=O)c1ccccc1 (stereo not drawn),-5%
10,[C-]#[O+].[C-]#[O+].[C-]#[O+].[C-]#[O+].[Cr].c1ccc([PH+](CC[PH+](c2ccccc2)c2ccccc2)c2ccccc2)cc1,0.35%
11,CCOC(OCC)/C(=C\N(C)C)N=C(C#N)C#N,3.25%
12,BrCC[N+]12CC[N+](CCBr)(CC1)C2 (tested in a mixture with another compound),78.1% (active)
13,c1cc2[se][se]c3c4cccc5[se][se]c(c(c1)c23)c54,-1.8%
14,CCCC(C)SP(=S)(SC(C)CCC)SC(C)CCC (stereo not drawn),2.85%
15,CC(C)OP(=O)(NC(=S)c1ccccc1)OC(C)C,13.8%
16,ClC1OC(Cl)(Cl)C(Cl)(Cl)OC1(Cl)Cl (stereo not drawn),18.8%
17,CC(=O)Nc1nn[nH]n1,0.7%
18,COC(=O)c1ccccc1NC(C)=O,-8.5%
19,CC1=C(\C=C/C(C)=C/C=C/C(C)=C/C=C/C=C(C)\C=C\C=C(C)/C=C/C2=C(C)CCCC2(C)C)C(C)(C)CCC1,37.2%
20,Nc1ccc(Cl)cc1.Nc1ccc(Cl)cc1.Nc1ccc(Cl)cc1.O=C([O-])C(=O)[O-].O=C([O-])C(=O)[O-].[H+].[Ru+5],26.6%

row,SMILES,growth inhibition
1,N#C[CH2][Sn]([c]1ccccc1)([c]1ccccc1)[c]1ccccc1,98.5% (active)
2,CCNC(=O)Oc1c(Cl)cc(S(=O)(=O)F)cc1Cl,16%
3,c1ccc(-c2csc3[nH]c4ccccc4[n+]23)cc1,5.25%
4,Cc1ccc(P(=S)(c2ccccc2)c2ccccc2)c2ccccc12,20%
5,C=CC[As+](c1cccc2ccccc12)(c1cccc2ccccc12)c1cccc2ccccc12,5.15%
6,C1C2CC3C1C1CN3C21 (stereo not drawn),-8.8%
7,O=C(O)c1ccc(CI)cc1,15.2%
8,C/C=C/C(=O)[O-].N.N.N.N.N.[Co+3].[O-][Cl+3]([O-])([O-])[O-],-12.8%
9,Cc1nnc(NC2=NCCO2)s1,-14.2%
10,Cc1ccc(C(=O)Nc2ccc(CP(=O)(O)O)cc2)cc1NC(=O)c1cccc(NC(=O)Nc2cccc(C(=O)Nc3cc(C(=O)Nc4ccc(CP(=O)(O)O)cc4)ccc3C)c2)c1,-1.55%
11,CC(=O)OC(C)(C)/C=C/C(=O)[C@](C)(O)[C@H]1[C@H](O)C[C@@]2(C)[C@@H]3CC=C4[C@@H](C[C@H](O)C(=O)C4(C)C)[C@]3(CO)C(=O)C[C@]12C,18.6%
12,O=C(CCCN1CCC2(CC1)C(=O)NCN2c1ccccc1)c1ccccc1,2.35%
13,CN(C1CCCC1)C1CCCC1,2.25%
14,CCOc1ccc(/C=C/c2cc(OC)c(OC)c(OC)c2)cc1,-8.6%
15,CCCOP(=O)(OCCC)C(=O)Nc1ccc(Br)cc1,25%
16,COC(=O)C1c2cc(OC)c(OC)cc2C(=O)N2CCc3cc4c(cc3C12)OCO4 (stereo not drawn),-3.3%
17,COc1ccc(CC(C)NO)cc1 (stereo not drawn),2.35%
18,S=P(NCc1cccc(CNP(=S)(N2CC2)N2CC2)c1)(N1CC1)N1CC1,-1.6%
19,CNP(=S)(Oc1cc(Cl)c(Cl)cc1Cl)N1CCN(c2ccc(Cl)cc2)CC1 (stereo not drawn),-2.9%

# From PubChem BioAssay (NCI)
